# Some of the results follow. Values without a mark were called inactive.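 Rule for the calls: active = inhibition of at least 50%; inactive = the rest.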
# Molecular target: Single-stranded DNA-binding protein (Escherichia coli (strain K12)) (UniProt P0AGE0)
# Test: E. coli SSB-DNA binding inhibitors, counter-screen for HCV NS3 helicase inhibitor project, biochemical, fluorescence polarization, selected ChemBridge compounds (AID 720486);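 note: displacers lower Cy5 polarization so higher inhibition means more SSB displaced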
# Conditions: E. coli SSB binding Cy5-dT15, fluorescence polarization; at 100 µM; hits give high values
# Chain of Single-stranded DNA-binding protein (Escherichia coli (strain K12)) (P0AGE0 whole entry, looked up): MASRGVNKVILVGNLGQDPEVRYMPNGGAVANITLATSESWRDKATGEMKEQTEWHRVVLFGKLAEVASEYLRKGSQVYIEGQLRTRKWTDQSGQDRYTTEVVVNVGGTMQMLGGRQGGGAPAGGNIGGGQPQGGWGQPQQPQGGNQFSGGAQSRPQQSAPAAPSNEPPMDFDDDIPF
smiles,measurement,value
CCOc1cc(C=C2C(=O)NC(=O)NC2=O)cc(Br)c1OCCOc1ccccc1C,inhibition,36.9%
